54 compounds from ChEMBL document CHEMBL3988442, “University of Dundee, Small-Polar-MMV Screening Library” (2021) can be followed below.

Out of some 48,000 compounds screened, about 13,000 (27%) showed an effect of 50% or more. This is one part of the list.

The assay concerns Wolbachia pipientis. Kind of assay: Anti-Wolbachia Cell-Based Screen. The assay is classed as functional. Set-up: scale not given: in the data most compounds retested in dose-response had high values. To be noted: 5 µM.
Regarding `Cc1cc2c(=O)n3c(nc2s1)CCN(Cc1ccncc1)CC3`, the “Percent Effect” value is reported as -12.53%.

Regarding `CC(=O)N1CCCC(C(=O)N2CCC(=Cc3cccc(F)c3)CC2)C1` (centres undefined), the “Percent Effect” value is given as 11.44%.

Regarding `CC(=O)N1C[C@@H](c2ccsc2)[C@@H]2CN(Cc3ccccc3Cl)CC[C@@H]21`, the “Percent Effect” value stood at 132.7%.

`O=C(c1ccc(=O)[nH]n1)N1CCCC(O)(CN2CCC(F)(F)CC2)CC1` (centres undefined): the “Percent Effect” value amounted to 110.9%.

Regarding `Cn1c(CN2CCC(OCc3cccnc3)CC2)cc2ccccc21`, the “Percent Effect” value is -15.6%.

For the compound `COc1ncccc1C(=O)N1CCc2c(ncnc2N2CCOCC2)C1`, the “Percent Effect” value was 105%.

As to `O=C(c1cccs1)N1CC(Oc2ccccc2Cl)C1`, the “Percent Effect” value is reported as 11.34%.

As to `O=C(NCc1ccccc1CN1CCCCCC1)Nc1nncs1`, the “Percent Effect” value is -11.94%.

As to `Cc1nc(COCc2nc3c(o2)CN(C(=O)c2ccoc2)C3)cs1`, the “Percent Effect” value was 0.193%.

On to `Cc1cc(C(F)(F)F)nc(CNC(=O)CCn2cccn2)n1`, for which the “Percent Effect” value came out at 103.4%.

Take `Cc1ccc(OCCC(=O)N(C)CCC#N)cc1C`: the “Percent Effect” value is listed as -4.451%.

For `COCCN1C[C@@H](C)[C@@]2(COCCN(C(=O)Cc3ccccc3)C2)C1.O=C(O)C(F)(F)F`, the “Percent Effect” value is -3.108%.

On to `CNC(=O)c1cccc(NCC(=O)Nc2cc(C)nn2C)c1C`, for which the “Percent Effect” value is recorded as 11.4%.

In the case of `O=C(CCc1ccc(-n2cnnn2)cc1)Nc1ccncc1`, the “Percent Effect” value is given as 118.2%.

Consider `O=C(c1cc[nH]n1)N1CCc2ccc(S(=O)(=O)N3CCOCC3)cc2C1`, for which the “Percent Effect” value amounted to 111.1%.

With `Cc1ccc([C@@H]2CN(S(=O)(=O)c3ccccc3)C[C@H]2N(C)C)cc1`, the “Percent Effect” value is listed as -8.566%.

Regarding `CCSCCC(=O)N1CCc2[nH]nc(COc3ccccc3)c2C1`, the “Percent Effect” value is 89.78%.

`CCN1CCC(NC(=O)CN2CCCCC2Cn2cc(C)cn2)CC1` (centres undefined): the “Percent Effect” value is 7.683%.

As to `O=C(O)C(F)(F)F.O=C(O)C(F)(F)F.c1cnc(N2CCC3(CC2)CC(NCC2CC2)c2ccccc23)nc1` (centres undefined), the “Percent Effect” value is given as 1.529%.

For `CCN1CC(C(=O)NCCOc2ccc3c(c2)OCO3)CC1=O` (centres undefined), the “Percent Effect” value is 101.2%.

As for `CN(CC1CCCCO1)C(=O)c1ccnc(OC2CCC2)c1` (centres undefined), the “Percent Effect” value is listed as 4.497%.

Consider `O=C(CCc1cc(O)no1)N1CCC(Cc2ccc(F)cc2)CC1`, for which the “Percent Effect” value was -4.234%.

In the case of `COc1ccc(N2CCCC3(C2)CN(c2nncs2)CCO3)cc1` (centres undefined), the “Percent Effect” value is -4.383%.

Consider `Cc1ccc2c(c1)CN(CC(=O)NCCc1ccc(F)cc1)CC(C)O2` (centres undefined), for which the “Percent Effect” value is given as 6.694%.

Consider `Cc1nn(CC(=O)N2CCN(Cc3cnn(C)c3C)CC2)cc1Cl`, for which the “Percent Effect” value was 97.92%.

For the compound `N#Cc1cc(NS(=O)(=O)c2cc(C(=O)O)cc(Cl)c2Cl)ccc1F`, the “Percent Effect” value amounted to 118.7%.

Take `Cc1ccccc1-n1cnnc1SCC1CCCCO1` (centres undefined): the “Percent Effect” value is given as 0.1895%.

As to `Cc1cnn(CC2CCCCN2c2ncnc3ccccc23)c1` (centres undefined), the “Percent Effect” value is given as -9.464%.

For the compound `CCOc1ccc(CN(CCOC)C(=O)c2ccncc2Cl)cc1`, the “Percent Effect” value came out at 0.1724%.

As for `O=C(c1ccc(CN2CC(n3cccn3)C2)cc1)N1CCCC1`, the “Percent Effect” value is 6.953%.

For `COCC1c2c(cnn2CC2CC2)CCN1Cc1cc(C)on1.O=C(O)C(F)(F)F.O=C(O)C(F)(F)F` (centres undefined), the “Percent Effect” value is recorded as 63.1%.

For `CCc1nnc2n1CCN(C(=O)CN(CC)CC)C2`, the “Percent Effect” value is listed as 97.7%.

Consider `CCC(Nc1cccc(OC)c1)C(=O)N(CCOC)Cc1cnn(C)c1` (centres undefined), for which the “Percent Effect” value is reported as -17.99%.

With `Cc1ccsc1CN(C)C(=O)C1CCCN(C(N)=O)C1` (centres undefined), the “Percent Effect” value turned out to be 8.59%.

`Cc1ccc(CN2CC[C@H]3CO[C@H](CN(C)Cc4ccco4)[C@H]3C2)s1.O=C(O)C(F)(F)F.O=C(O)C(F)(F)F`: the “Percent Effect” value is listed as 10.16%.

Consider `CCN(C)CC1CCN(C(=O)Nc2ccc(-c3csnn3)cc2)C1` (centres undefined), for which the “Percent Effect” value is on record as -9.21%.

`Cc1cnc(N2CCC3(CC2)C(c2ccccc2)CC(=O)N3C)nc1` (centres undefined): the “Percent Effect” value is 8.622%.

On to `Cc1occc1C(=O)NCc1ccc(N2CCCC(C(N)=O)C2)cc1` (centres undefined), for which the “Percent Effect” value amounted to -5.63%.

As for `COCCN1CCN(CCCc2nnnn2-c2ccccc2)CC1`, the “Percent Effect” value is -6.154%.

Turning to `COC(=O)CCC(=O)N1CCc2[nH]nc(-c3ccc(F)c(F)c3)c2C1`, the “Percent Effect” value was 3.026%.

Regarding `CCN1CCc2[nH]nc(C(=O)N3CCCC3C)c2C1.O=C(O)C(F)(F)F` (centres undefined), the “Percent Effect” value is -0.9609%.

Turning to `Cc1nc(C)n(CC2CCCCN2Cc2cnc(C)s2)n1` (centres undefined), the “Percent Effect” value is 97.07%.

`O=C(C1CCOC1)N1C[C@H]2CN(Cc3cccc(F)c3)C(=O)[C@H]2C1` (some centres undefined): the “Percent Effect” value stood at 101.2%.

As to `Cc1ccc(NC(=O)c2cccc(N(C)C)c2)nc1`, the “Percent Effect” value is -7.622%.

Take `O=C1CC(NCc2cnc(-c3cccs3)nc2)CN1c1ccccc1` (centres undefined): the “Percent Effect” value was determined as 9.928%.

Take `CCO[C@H]1CO[C@@]2(CCCN(Cc3nc(C)cs3)C2)C1.O=C(O)C(F)(F)F`: the “Percent Effect” value is recorded as -3.246%.

As for `CC(C)n1ccnc1C1CCCN(c2ncccc2C(N)=O)C1` (centres undefined), the “Percent Effect” value is 2.955%.

Take `CCN(C(=O)C1CC1)C(c1cccnc1)c1ccc2c(c1)CCO2` (centres undefined): the “Percent Effect” value came out at -9.628%.

Take `CCOC(=O)N1CCC(NC(=O)c2cccc(C3CCCNC3)c2)CC1` (centres undefined): the “Percent Effect” value is given as 94.34%.

Regarding `Cc1ccn(-c2ccccc2NCc2cccnc2C)n1`, the “Percent Effect” value is recorded as -1.379%.

As to `CN(Cc1c[nH]nc1-c1ccc(F)cc1F)Cc1nccn1C`, the “Percent Effect” value stood at -2.031%.

Turning to `CNC(=O)COc1ccccc1CNC1CCc2nc(C)nn2C1` (centres undefined), the “Percent Effect” value was -0.6489%.

Consider `COc1ccc(C(=O)N(C2CC2)C2CC(=O)NC2=O)cc1` (centres undefined), for which the “Percent Effect” value is recorded as -6.531%.

Turning to `O=C(NCc1ccccc1CO)Nc1ccc2c(c1)CCC2`, the “Percent Effect” value is on record as -12.78%.
